According to PubChem BioAssay (NCATS):
Inconclusive results are not listed. A number with no mark means an inactive call. Calls follow the shape of the dose curve; as a rule, active = well fitted inhibition curve with a large enough effect; inconclusive = small, poorly fitted or top-dose-only effect; inactive = flat fitted curve, though single readings scatter. Peptide text beside a SMILES is read from it. * marks the point of attachment. Hexanoyl = CCCCCC(=O)*

target: Aldehyde dehydrogenase, mitochondrial (Homo sapiens) (UniProt P05091); assay: qHTS for Inhibitors of the Aldehyde Dehydrogenase Family (ALDH2) Primary screen (AID 2061308); details: ALDH2 enzyme inhibition qHTS, 1536-well; series mostly up to 56 µM; activity change, negative = inhibition: at the top concentration;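 also: plate controls were vehicle for no effect and reference inhibitor for full effect; nearly all actives have a fitted effect of over 55% in size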

Compound `C[C@@H]1O[C@@H](O[C@H]2[C@H](O[C@H]3CC[C@@]4(C)C(CC[C@]5(C)C4CC=C4C6CC(C)(C)CC[C@]6(C(=O)O[C@@H]6O[C@H](CO[C@@H]7O[C@H](CO)[C@@H](O[C@@H]8O[C@@H](C)[C@H](O)[C@@H](O)[C@H]8O)[C@H](O)[C@H]7O)[C@@H](O)[C@H](O)[C@H]6O)CC[C@]45C)[C@]3(C)CO)OC[C@H](O)[C@@H]2O)[C@H](O)[C@H](O)[C@H]1O` (stereo not given in full) has an activity change, negative = inhibition of 15.8% [at 11.2 µM].

Going from `C[C@@H]1CCC2C(C)(C)[C@H](O)CC[C@]2(C)[C@@]12Cc1c(O)cc3c(c1O2)CNC3=O` (stereo not given in full) to `CC(C)c1c(O)ccc2c1CC[C@H]1C(C)(C)CCC[C@]21C`, the “activity change, negative = inhibition” value falls from 8.83% to 3.6%.

Compared with `Cc1ccc(S(=O)(=O)NCc2ccc(C(=O)NCCN(Cc3ccccc3)C(C)C)cc2)cc1`, `COc1ccccc1-c1cc(Nc2cccc(CS(N)(=O)=O)c2)ncn1` is lower in “activity change, negative = inhibition” value: 9.52% for the first, 5.12% for the second.

Compared with `C=C(C)C1CC(O)C(C)C12CC(O)C1(C)OC1C2O` (stereo not given), `CC1(C)CC2C(C1)C(C)(O)C13CC1(COC3=O)C2O` (stereo not given) is lower in “activity change, negative = inhibition” value: 5.91% for the first, -0.836% for the second.

Going from `COc1cc(COC2OC(CO)C(O)C(O)C2O)cc(OC)c1O` (stereo not given) to `COc1cc(C(C)=O)ccc1O[C@@H]1O[C@H](CO)[C@@H](O)[C@H](O)[C@H]1O`, the “activity change, negative = inhibition” value falls from 10.3% to 5.84%.

First: Nc1ncnc2c1c(-c1ccc(Cl)cc1)nn2-c1cccc(-c2cnnn2Cc2cccc(-c3ccccc3)c2)c1
Second: N#Cc1cccc(C(=O)Nc2cc(-c3ccccc3)nn2-c2ccccc2)c1
The “activity change, negative = inhibition” value of the first is lower: 4.82% for the first, 8.07% for the second.

First: C[C@@H](c1ccccc1)N(C(N)=NC#N)c1cccc2ncccc12
Second: CCCOc1ccc(-c2nc(OC)c3ccccc3n2)cc1
The “activity change, negative = inhibition” value of the first is higher: 1% for the first, -4.64% for the second.

Compared with `C[C@@]1(O)[C@H](O)[C@@H](CO)O[C@H]1n1ccc(N)nc1=O`, `O=c1ccn(C2OC(CO)C(O)C2O)c(=O)[nH]1` (stereo not given) is lower in “activity change, negative = inhibition” value: 0.902% for the first, -3.1% for the second.

First: C=C1C(=O)O[C@@H]2[C@H]1CCC(C)=C1CCC(=O)O[C@]12C
Second: COc1cc(/C=C/C(=O)OC2CC3CCC2(C)C3(C)C)ccc1O (stereo not given)
The “activity change, negative = inhibition” value of the first is higher: 15% for the first, -11.1% for the second.

Compared with `C/C=C(\C)C(=O)O[C@H]1C=CC(=O)O[C@H]1/C=C/[C@@H](O)[C@H](C)O`, `CC1(C)CCC[C@@]2(C)C1[C@H](OC(=O)/C=C/C=C/C(=O)O)C=C1COC(=O)[C@@]12O` (stereo not given in full) is lower in “activity change, negative = inhibition” value: 7.92% for the first, -0.0566% for the second.

Compared with `OCC(CO)(CO)NCC(O)Cn1c2ccc(Cl)cc2c2cc(Cl)ccc21` (stereo not given), `Cc1ccccc1C(=O)Nc1ccc(C(=O)N2CCC[C@@H](O)c3cc(Cl)ccc32)c(C)c1` is higher in “activity change, negative = inhibition” value: -3.35% for the first, 9.41% for the second.

Compared with `CCCCCC(=O)N1CCC[C@H]1C(=O)N[C@@H](Cc1ccc(O)cc1)C(=O)OC` (Hexanoyl-Pro-Tyr-OMe), `C[C@@H](Nc1cc(NS(=O)(=O)N2CCC2)nc(SCc2cccc(F)c2F)n1)[C@@H](O)CO` is lower in “activity change, negative = inhibition” value: 2.43% for the first, -8.99% for the second.

First: CC(C)OC(=O)N1CCC(Oc2ncnc3c2cnn3-c2ccc(S(C)(=O)=O)cc2F)CC1
Second: Cc1cn2cc(CC(=O)N3CCC4(CC3)CN(Cc3ccc(-n5nccn5)cc3Cl)C4)nc2s1
The “activity change, negative = inhibition” value of the first is lower: -0.737% for the first, 10.7% for the second.

First: Cc1ccccc1CN1C2=NCCN2C(=O)C2=C1CCN(Cc1ccccc1)C2
Second: CC1(c2nc3c(C(N)=O)cccc3[nH]2)CCCN1 (stereo not given)
The “activity change, negative = inhibition” value of the first is higher: 5.09% for the first, -8.35% for the second.

Going from `C/C=C/C=C/C=C/C(=O)N(C)C(C(=O)NC(C)C(=O)N1CCCC1C(N)=O)C(C)C` (stereo not given) to `C=CC1(C)CC(OC(=O)C(=C)C(O)COC(C)=O)C(C(=C)C(=O)OC)C(O)C1C(=C)CO` (stereo not given), the “activity change, negative = inhibition” value rises from -12.5% [at 28 µM] to -9.55% [at 28 µM].

First: CCC(C)/C=C(C)/C=C/C1=CC2=C(Cl)C(=O)C(C)(O)C(=O)C2(O)C(OC)O1 (stereo not given)
Second: C[C@H](/C=C/[C@@]1(O)[C@H](C)CC(=O)CC1(C)C)O[C@@H]1O[C@H](CO[C@@H]2OC[C@@H](O)[C@H](O)[C@H]2O)[C@@H](O)[C@H](O)[C@H]1O
The “activity change, negative = inhibition” value of the first is lower: -8.05% [at 28 µM] for the first, 8.37% [at 28 µM] for the second.

Going from `C=C(C)[C@@H]1CC[C@]2(C(=O)O)CC[C@]3(C)C(CCC4[C@@]5(C)C[C@@H](O)[C@H](O)C(C)(C)C5CC[C@]43C)C12` (stereo not given in full) to `C[C@@H]1C(=O)O[C@H]2CC34[C@H]5C[C@@H](C(C)(C)C)C36[C@@H](OC(=O)[C@@H]6O)O[C@@]4(C(=O)O5)[C@]21O` (stereo not given in full), the “activity change, negative = inhibition” value rises from -1.83% [at 28 µM] to 10.9% [at 28 µM].

With `CN1CCN(S(=O)(=O)c2ccc(-c3cnc(N)c(C(=O)Nc4cccnc4)n3)cc2)CC1` the “activity change, negative = inhibition” value was -15.6% [at 28 µM].

For `CC1CCC2(C(=O)O)CCC3(C)C(=CCC4C5(C)CCC(OC(=O)/C=C/c6ccccc6)C(C)(C)C5CCC43C)C2C1C` (stereo not given), the “activity change, negative = inhibition” value was 6.28% [at 16.9 µM].
